Data as given in ChEMBL document CHEMBL3988442, “University of Dundee, Small-Polar-MMV Screening Library” (2021).
For part of these data: Potency and affinity values are given separately.

What was measured:
Set-up in all cases: scale not given: direction of the effect not stated beside the values
[1] = molecular target: Protein translocase subunit SecA (Escherichia coli (strain K12)) (UniProt P10408); experiment: Assay to Identify E. coli SecA ATPase Inhibitors; type: functional; details: 30 µM
[2] = molecular target: T1, Ubiquitin-activating enzyme e1, putative (Leishmania donovani (strain BPK282A1)) (UniProt E9BSI1); experiment: Leishmania donovani Ubiquitin Activating Enzyme (LdE1); type: functional; details: 30 µM
T1 sequence (whole entry): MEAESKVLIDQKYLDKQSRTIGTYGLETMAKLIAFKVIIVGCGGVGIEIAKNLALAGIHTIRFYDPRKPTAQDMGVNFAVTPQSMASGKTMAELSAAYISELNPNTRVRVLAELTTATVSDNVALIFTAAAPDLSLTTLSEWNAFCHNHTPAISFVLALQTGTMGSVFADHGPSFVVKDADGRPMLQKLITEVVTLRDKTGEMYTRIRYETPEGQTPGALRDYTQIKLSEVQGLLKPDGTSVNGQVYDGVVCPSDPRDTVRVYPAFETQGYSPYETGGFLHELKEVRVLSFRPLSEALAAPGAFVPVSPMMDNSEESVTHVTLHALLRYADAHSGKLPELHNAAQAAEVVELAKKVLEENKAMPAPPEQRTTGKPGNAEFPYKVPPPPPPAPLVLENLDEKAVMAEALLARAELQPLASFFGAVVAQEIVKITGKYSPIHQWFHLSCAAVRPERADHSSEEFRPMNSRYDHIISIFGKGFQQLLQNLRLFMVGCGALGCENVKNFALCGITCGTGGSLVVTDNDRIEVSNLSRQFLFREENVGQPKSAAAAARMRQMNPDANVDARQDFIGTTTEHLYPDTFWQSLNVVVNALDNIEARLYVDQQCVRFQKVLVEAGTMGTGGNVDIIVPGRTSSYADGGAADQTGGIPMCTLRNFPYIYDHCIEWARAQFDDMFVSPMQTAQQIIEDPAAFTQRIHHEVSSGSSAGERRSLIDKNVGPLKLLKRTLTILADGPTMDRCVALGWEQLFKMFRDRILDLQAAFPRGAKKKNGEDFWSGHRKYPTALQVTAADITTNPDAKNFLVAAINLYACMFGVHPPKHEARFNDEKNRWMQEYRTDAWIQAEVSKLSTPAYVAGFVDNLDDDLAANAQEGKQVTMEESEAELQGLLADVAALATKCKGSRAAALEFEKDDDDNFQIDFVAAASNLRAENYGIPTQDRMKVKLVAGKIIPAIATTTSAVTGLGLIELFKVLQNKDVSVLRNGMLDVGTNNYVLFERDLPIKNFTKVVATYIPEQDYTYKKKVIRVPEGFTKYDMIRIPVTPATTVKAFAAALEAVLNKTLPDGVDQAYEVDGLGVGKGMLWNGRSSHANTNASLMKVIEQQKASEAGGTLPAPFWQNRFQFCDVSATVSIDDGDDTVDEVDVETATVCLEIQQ

[3] = molecular target: Sialic acid-binding Ig-like lectin 9 (Homo sapiens) (UniProt Q9Y336); experiment: Hs-Siglec9 ALPHAscreen SOP 20170721; details: 10 µM
Trypanosoma cruzi = experiment: Trypanosoma cruzi phosphomannomutase and mannose-1-phosphate guanylyltransferase assay; type: functional; details: 10 µM
[4] = molecular target: T2, Arginase-2, mitochondrial (Homo sapiens) (UniProt P78540); experiment: in vitro enzyme assay to detect the production of urea directly proportional to the activity of Arginase II; type: functional; details: 33.3 µM; further: in the data most compounds retested in dose-response had high values
T2 sequence (whole entry): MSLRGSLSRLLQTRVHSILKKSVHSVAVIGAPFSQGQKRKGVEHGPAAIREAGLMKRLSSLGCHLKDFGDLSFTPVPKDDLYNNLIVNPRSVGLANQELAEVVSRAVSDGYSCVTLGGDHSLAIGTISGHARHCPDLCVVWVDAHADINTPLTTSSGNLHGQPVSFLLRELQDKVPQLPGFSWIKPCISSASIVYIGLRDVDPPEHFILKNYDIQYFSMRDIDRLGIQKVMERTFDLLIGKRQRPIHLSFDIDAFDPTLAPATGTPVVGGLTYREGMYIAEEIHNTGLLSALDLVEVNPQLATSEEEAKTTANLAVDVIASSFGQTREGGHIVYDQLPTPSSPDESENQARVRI

[5] = molecular target: T3, Proteasome subunit beta (Trypanosoma cruzi) (UniProt O96673); experiment: Trypanosoma cruzi proteasome chymotrypsin-like activity (TcProtChymo) assay.; further: in the data most compounds retested in dose-response had high values; type: functional; details: 9.37 µM
T3 sequence (whole entry): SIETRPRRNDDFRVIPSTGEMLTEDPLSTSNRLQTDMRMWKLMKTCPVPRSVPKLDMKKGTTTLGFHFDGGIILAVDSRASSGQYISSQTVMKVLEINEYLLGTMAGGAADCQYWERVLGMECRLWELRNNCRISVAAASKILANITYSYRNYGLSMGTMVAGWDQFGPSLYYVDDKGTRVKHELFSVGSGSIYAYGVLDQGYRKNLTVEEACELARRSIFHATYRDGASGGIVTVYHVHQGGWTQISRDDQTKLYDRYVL

Homo sapiens = organism: Homo sapiens; experiment: To identify inhibition of the IFN signalling (Jak-Stat) pathway via expression of an eGFP reporter gene under the control of an IFN-stimulated response element (ISRE) containing MxA promoter.; type: functional; details: 30 µM
[6] = molecular target: T4, Tyrosyl-tRNA synthetase, putative (Trypanosoma cruzi (strain CL Brener)) (UniProt Q4DSP6); experiment: Trypanosoma cruzi tyrosyl tRNA synthetase (TcYRS) _High Tyrosine SOP; type: functional; details: 30 µM; further: in the data most compounds retested in dose-response had high values
T4 sequence (whole entry): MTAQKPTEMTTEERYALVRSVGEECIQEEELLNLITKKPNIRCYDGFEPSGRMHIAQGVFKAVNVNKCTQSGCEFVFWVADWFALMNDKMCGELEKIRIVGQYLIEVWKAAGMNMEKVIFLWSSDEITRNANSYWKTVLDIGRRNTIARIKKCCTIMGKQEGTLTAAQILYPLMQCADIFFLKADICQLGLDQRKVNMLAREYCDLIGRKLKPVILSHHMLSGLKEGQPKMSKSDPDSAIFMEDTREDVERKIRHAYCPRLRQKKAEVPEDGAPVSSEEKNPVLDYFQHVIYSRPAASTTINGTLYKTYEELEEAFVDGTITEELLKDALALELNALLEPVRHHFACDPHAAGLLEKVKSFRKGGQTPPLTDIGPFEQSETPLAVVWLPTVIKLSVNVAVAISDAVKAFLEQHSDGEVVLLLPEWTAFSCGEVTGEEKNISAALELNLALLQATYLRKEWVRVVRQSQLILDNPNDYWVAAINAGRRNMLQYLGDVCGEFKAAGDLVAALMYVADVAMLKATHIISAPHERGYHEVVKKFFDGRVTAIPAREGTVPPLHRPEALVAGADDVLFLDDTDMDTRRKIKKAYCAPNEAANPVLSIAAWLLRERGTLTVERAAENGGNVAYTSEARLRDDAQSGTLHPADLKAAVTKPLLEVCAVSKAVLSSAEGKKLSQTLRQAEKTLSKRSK

[7] = molecular target: T4, Tyrosyl-tRNA synthetase, putative (Trypanosoma cruzi (strain CL Brener)); experiment: Trypanosoma cruzi tyrosyl tRNA synthetase (TcYRS) SOP; type: functional; details: 30 µM
[8] = molecular target: Chromo domain-containing protein 1 (Saccharomyces cerevisiae (strain ATCC 204508 / S288c) (Baker's yeast)) (UniProt P32657); experiment: ScCHD-1 Enzyme Inhibition Assay; type: functional; details: 30 µM; further: in the data most compounds retested in dose-response had high values
Sequence of Chromo domain-containing protein 1 (Saccharomyces cerevisiae (strain ATCC 204508 / S288c) (Baker's yeast)) (P32657 whole entry, the tested form may be a part): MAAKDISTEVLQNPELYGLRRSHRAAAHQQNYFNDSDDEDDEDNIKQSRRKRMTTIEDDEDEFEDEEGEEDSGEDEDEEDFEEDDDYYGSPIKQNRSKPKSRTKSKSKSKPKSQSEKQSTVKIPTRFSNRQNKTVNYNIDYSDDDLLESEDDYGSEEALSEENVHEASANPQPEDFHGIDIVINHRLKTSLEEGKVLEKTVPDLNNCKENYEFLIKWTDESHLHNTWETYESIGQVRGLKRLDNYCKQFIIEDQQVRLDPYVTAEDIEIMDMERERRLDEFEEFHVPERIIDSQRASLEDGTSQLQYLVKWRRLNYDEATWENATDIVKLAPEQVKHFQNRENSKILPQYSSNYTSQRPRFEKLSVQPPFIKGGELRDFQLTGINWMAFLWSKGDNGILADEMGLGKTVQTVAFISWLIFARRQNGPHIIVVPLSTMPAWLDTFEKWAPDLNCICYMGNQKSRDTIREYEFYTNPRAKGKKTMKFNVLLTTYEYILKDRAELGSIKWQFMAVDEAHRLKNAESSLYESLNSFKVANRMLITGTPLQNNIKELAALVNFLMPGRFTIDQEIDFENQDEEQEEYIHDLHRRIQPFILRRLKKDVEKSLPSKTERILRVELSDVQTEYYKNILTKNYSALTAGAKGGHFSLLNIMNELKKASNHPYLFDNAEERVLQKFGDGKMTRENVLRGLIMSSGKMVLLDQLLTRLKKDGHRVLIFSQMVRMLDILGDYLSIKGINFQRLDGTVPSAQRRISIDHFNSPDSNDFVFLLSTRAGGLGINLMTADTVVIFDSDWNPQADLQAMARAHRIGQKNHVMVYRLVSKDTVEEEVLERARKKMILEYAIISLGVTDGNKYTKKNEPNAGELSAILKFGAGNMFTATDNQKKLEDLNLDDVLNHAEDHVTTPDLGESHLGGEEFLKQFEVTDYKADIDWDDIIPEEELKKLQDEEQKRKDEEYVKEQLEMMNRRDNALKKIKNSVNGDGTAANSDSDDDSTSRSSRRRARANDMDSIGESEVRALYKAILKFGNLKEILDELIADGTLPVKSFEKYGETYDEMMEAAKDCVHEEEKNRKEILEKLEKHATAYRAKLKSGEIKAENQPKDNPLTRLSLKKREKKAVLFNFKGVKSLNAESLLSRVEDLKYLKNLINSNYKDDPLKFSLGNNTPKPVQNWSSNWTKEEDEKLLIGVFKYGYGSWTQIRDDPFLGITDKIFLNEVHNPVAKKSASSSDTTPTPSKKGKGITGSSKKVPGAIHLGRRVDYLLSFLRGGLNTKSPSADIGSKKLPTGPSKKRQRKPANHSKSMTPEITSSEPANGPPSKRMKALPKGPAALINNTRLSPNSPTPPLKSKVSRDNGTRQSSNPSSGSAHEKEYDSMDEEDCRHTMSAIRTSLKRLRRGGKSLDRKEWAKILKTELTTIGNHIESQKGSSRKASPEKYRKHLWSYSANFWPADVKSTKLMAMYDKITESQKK

Sequence of Protein translocase subunit SecA (Escherichia coli (strain K12)) (P10408 whole entry): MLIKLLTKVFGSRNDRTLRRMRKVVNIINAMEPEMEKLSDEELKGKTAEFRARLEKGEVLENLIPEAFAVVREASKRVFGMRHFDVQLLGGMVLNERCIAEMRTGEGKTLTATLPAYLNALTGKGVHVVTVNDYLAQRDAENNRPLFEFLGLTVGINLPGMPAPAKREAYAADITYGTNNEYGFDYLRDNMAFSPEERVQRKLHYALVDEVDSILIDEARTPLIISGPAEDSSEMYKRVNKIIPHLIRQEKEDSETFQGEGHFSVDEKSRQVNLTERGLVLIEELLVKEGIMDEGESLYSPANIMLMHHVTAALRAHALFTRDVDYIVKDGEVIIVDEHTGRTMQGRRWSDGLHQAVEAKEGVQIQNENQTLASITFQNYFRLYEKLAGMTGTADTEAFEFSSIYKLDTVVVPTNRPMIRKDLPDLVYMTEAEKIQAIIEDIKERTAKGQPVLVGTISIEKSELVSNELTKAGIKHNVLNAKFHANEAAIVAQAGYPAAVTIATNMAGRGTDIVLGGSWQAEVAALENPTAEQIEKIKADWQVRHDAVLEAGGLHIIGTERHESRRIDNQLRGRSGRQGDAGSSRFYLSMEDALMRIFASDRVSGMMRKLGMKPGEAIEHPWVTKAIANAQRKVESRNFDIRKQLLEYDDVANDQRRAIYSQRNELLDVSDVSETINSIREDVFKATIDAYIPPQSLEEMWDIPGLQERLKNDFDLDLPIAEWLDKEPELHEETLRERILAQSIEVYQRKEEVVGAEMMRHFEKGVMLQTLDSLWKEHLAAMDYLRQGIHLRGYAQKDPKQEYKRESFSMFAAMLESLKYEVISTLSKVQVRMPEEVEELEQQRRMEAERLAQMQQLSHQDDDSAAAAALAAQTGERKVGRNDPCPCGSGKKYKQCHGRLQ
Sequence of Sialic acid-binding Ig-like lectin 9 (Homo sapiens) (Q9Y336 whole entry): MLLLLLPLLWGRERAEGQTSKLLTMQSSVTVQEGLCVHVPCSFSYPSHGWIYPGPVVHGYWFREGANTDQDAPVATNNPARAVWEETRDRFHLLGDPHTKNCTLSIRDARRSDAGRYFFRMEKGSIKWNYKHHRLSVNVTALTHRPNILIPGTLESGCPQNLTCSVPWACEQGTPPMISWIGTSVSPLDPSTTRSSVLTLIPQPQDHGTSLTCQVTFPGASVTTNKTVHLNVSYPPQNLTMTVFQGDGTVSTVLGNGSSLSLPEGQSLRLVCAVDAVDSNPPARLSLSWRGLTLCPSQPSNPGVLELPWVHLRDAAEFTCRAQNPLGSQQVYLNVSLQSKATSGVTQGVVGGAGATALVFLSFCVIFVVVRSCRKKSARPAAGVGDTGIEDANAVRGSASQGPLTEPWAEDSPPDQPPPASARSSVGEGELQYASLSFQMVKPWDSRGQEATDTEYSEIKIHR

SMILES	Percent Effect [1]	Percent Effect [2]	Percent Effect [3]	Percent Effect (Trypanosoma cruzi)	Percent Effect [4]	Percent Effect [5]	Percent Effect (Homo sapiens)	Percent Effect [6]	Percent Effect [7]	Percent Effect [8]
CCn1cc(CN(C)S(=O)(=O)c2cnn(CC)c2C)c(C)n1	39.4%	14.7%	-2.08%	-0.986%	3.1%	15.3%	39.3%	2.12%	10%	-20.5%
Cc1noc(C(C)C)c1C(=O)NCCCOC(C)C	0.204%	2.6%	15.3%	0.373%	-2.25%	6.67%	-3.84%	0.98%	9.41%	-6.89%
NC(=O)c1cc(C2CCCN(CCOCC(F)(F)F)C2)n[nH]1 (stereo not given)	-3.84%	2.56%	-22.8%	9.3%	-5.33%	8.45%	-4.53%	2.39%	10.8%	26.2%
CC(NCc1c(C(C)C)nn(C)c1N1CCOCC1)C(N)=O (stereo not given)	-5.06%	7.69%	-15.9%	-3.66%	-1.23%	14.8%	16.4%	0.478%	8.43%	-6.18%
COCc1nc(C(=O)NS(=O)(=O)c2cc(F)ccc2F)cs1	-3.64%	-2.56%	-5.81%	-1.41%	-1.64%	-0.939%	22.9%	-0.478%	-6.02%	4.47%
CCn1cc(S(=O)(=O)N(C)Cc2c(Br)cnn2CC)c(C)n1	8.78%	12%	-0.969%	-3.55%	3.54%	16.6%	20.6%	3.17%	7.5%	-17.9%
CC(C)n1[nH]c(=O)c2c1NC(=O)CC2c1cccnc1 (stereo not given)	0.982%	13.5%	1.14%	0.873%	1.75%	18.7%	23.6%	3.72%	19.5%	-3.39%
COCCN1C(=O)CCC12CCN(C(=O)CC1CC1)CC2	-0.652%	-1.3%	0.0799%	-0.938%	2.28%	5.75%	11.8%	-0.966%	-15%	0.945%
COc1ccccc1OCC(=O)NS(=O)(=O)c1ccccc1Br	-3.71%	13%	10.4%	5.78%	5.12%	3.51%	4.3%	0%	16.5%	-9.19%
CN(Cc1ccc2c(c1)OCCO2)C(=O)Cn1ccccc1=O	-0.175%	13.3%	1.7%	-5.02%	5.76%	19.8%	3.52%	2.63%	7.69%	-7.25%
COCCN1CC(C(=O)NCc2ccnc(-n3cccn3)c2)CC1=O (stereo not given)	-3.79%	-5.13%	-5.84%	-1.22%	3.28%	-1.79%	23.2%	-2.39%	-3.61%	6.47%
CN(C)CCOCC1CN(Cc2ccsc2)Cc2ccnn2C1 (stereo not given)	-2.84%	-1.3%	1.33%	-3.41%	-1.62%	2.21%	-1.71%	1.58%	2.56%	0.0554%
Cn1nc2c(cc1=O)CN(Cc1nc(-c3cccs3)no1)CC2	-4.37%	5.33%	3.65%	1.61%	-1.77%	13.7%	12.3%	-0.526%	2.56%	-8.34%
O=C(NCc1ccccc1)[C@H]1C[C@@H]2CN(S(=O)(=O)C3CC3)C[C@H]1O2	-3.6%	1.3%	-4.1%	-3.99%	-1.22%	14.4%	14.4%	3.68%	7.69%	1.77%
Cc1ccccc1N1CC2(CCN(S(=O)(=O)c3cccs3)C2)CC1=O (stereo not given)	-1.18%	24.7%	-0.756%	0%	-15.5%	8.67%	10.2%	5.8%	2.5%	-9.98%
Cc1ccc(CCN2CCC(N(C)Cc3noc(C4CC4)n3)C2)cc1 (stereo not given)	-0.729%	10.3%	-7.58%	0.0939%	3.69%	11.7%	-3.17%	5.26%	8.43%	-4.27%
Cc1ccc(Cl)cc1N1CCC(CNC(=O)CCn2ccnn2)C1 (stereo not given)	-2.11%	12.8%	-5.81%	-2.35%	8.61%	15.8%	24.6%	5.26%	18.1%	0.402%
CC(C)(C)c1cn2nc(N3CCCC3Cn3cncn3)sc2n1 (stereo not given)	0.788%	17.9%	-6.25%	2.72%	6.15%	17.1%	12.8%	3.35%	20.5%	-6.04%
CS(=O)(=O)N1Cc2ccccc2C2(CCN(C(=O)c3ccno3)CC2)C1	2.76%	19.5%	-5.73%	-10.7%	5.48%	18.4%	9.88%	6.76%	7.5%	-10.6%
CCC(NC(=O)c1ccco1)c1ccccc1OCC(=O)N1CCCC1 (stereo not given)	-0.841%	20.5%	-7.21%	8.92%	-5.33%	12.5%	13.3%	3.35%	22.9%	-5.94%
O=C(NCCn1ccnc1)N1CCN(Cc2cccs2)CC1	2.19%	18.2%	-6.1%	-9.14%	2.66%	21.9%	12.6%	4.9%	16.5%	-9.63%
